Screening data as filed in PubChem.
Hits are enriched below; roughly 12% of the tested compounds scored in any of these assays.
SARS PLpro yeast: qHTS of Yeast-based Assay for SARS-CoV PLP | AID 485353, 2010 | S. cerevisiae expressing SARS-CoV PLpro, growth rescue | Potency, µM (top dose mostly 32.9 µM), actives largely listed as activators | actives 0.19% (n = 330,000); calls by dose curve; further: nearly all actives have a fitted effect of over 55% in size
Sm TGR block: qHTS Assay for the Inhibitors of Schistosoma Mansoni Peroxiredoxins | actives 3% (n = 360,000) | Potency, µM (highest dose often 114 µM), actives largely listed as inhibitors | purified TGR, DTNB reduction, TNB absorbance 405 nm; further: nearly all actives have a fitted effect of over 60% in size
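TGR 20 nM + NADPH 100 uM (dispensed conc.), cpd preinc 15 min RT; start with NADPH (500 uM addition) then DTNB (15 mM addition). Kinetic TNB absorbance, 405 nm filter. Four-parameter Hill fit across titration.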
Pf growth 96h: Primary qHTS for delayed death inhibitors of the malarial parasite plastid, 96 hour incubation; P. falciparum luciferase reporter growth, 96 h; Potency, µM (doses to about 28.7 µM), most hits filed as inhibitors; actives 6.9% (n = 320,000); AID 504834, 2011
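Plates of compound plus infected erythrocytes (2% hematocrit, 0.05% parasitemia final) incubate 96 hours, 37 C, 5% CO2. Detection reagent added; reduced luminescence from the parasites' luciferase reporter flags inhibition.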
Pf growth 48h: Primary qHTS for delayed death inhibitors of the malarial parasite plastid, 48 hour incubation | P. falciparum luciferase growth in erythrocytes, 48 h | Potency, µM (top dose mostly 28.7 µM), actives largely listed as inhibitors | actives 5.9% (n = 310,000) | AID 504832, 2011
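A one-generation exposure of luciferase-tagged malaria parasites in RPMI 1640/Albumax erythrocyte culture, 37 C and 5% CO2. Inhibition is inferred from decreased luminescence after adding detection reagent.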
A number is an active result; – = inactive; ? = inconclusive; · = no result given; [ ] = dose if it differs, or a comment. Unless noted, the call rests on the fitted dose curve; in most records, active means well fitted curve in the direction sought with a large enough effect; inconclusive means small, poorly fitted or top-dose-only effect, or another doubt; inactive means no such curve, though single readings can be large; an effect the other way counts as inactive or inconclusive.

SMILES	SARS PLpro yeast	Sm TGR block	Pf growth 96h	Pf growth 48h
CCOc1ccc2nc(Cl)c(C3CC(c4ccccc4)=NN3C(=O)CCC(=O)O)cc2c1 (centres undefined)	·	–	·	·
COc1ccc(C(=O)COC(=O)CCNS(=O)(=O)c2ccccc2)cc1Br	–	–	–	–
COc1ccc(C(C)(C)C)cc1NC(=O)CCc1c(C)noc1C	–	–	?	–
O=C(NCc1ccc(F)cc1)c1ccc(CSc2nc3ccncc3n2Cc2ccc(F)cc2)cc1	·	–	·	·
O=C(N/N=C/C=C/c1ccco1)c1cccnc1	–	22µM	·	–
COc1ccccc1CNC(=O)CCS(=O)(=O)c1cccs1	–	35µM	–	–
OC(CN1CCN(Cc2ccc3c(c2)OCO3)CC1)c1c[nH]c2ccccc12 (centres undefined)	–	–	–	?
CC(=O)NNc1ncnc2c1cnn2-c1ccc(C)c(Cl)c1	–	–	8.28µM	–
O=C(NNC(=O)C(c1ccccc1)c1ccccc1)c1ccccn1	–	–	2.6µM	3.7µM
COc1ccc(Cc2nc3c4c(ncn3n2)Oc2ccc3ccccc3c2C4c2ccc(OC)c(OC)c2)cc1 (centres undefined)	–	–	?	1.7µM
Cc1cnc(C(=O)N2CCN(S(=O)(=O)c3ccc4ccccc4c3)CC2)cn1	–	–[11.4 µM]	9.28µM	·
O=c1ccc(Oc2nc(N3CCCCC3)nc(N3CCCCC3)n2)n[nH]1	–	–	3.7µM	–
Cc1ccc(/C=N/NC(=O)c2ccncc2)o1	–	–	–	–
Cc1ccc(-c2ccc(CCC(=O)O)n2NC(N)=S)cc1	–	–	–	–
CNC(=S)N1CCN(c2nc(-c3ccc(Cl)cc3)cs2)CC1	–	–	7.4µM	?
O=C(CN1CCN(S(=O)(=O)c2ccc(Cl)cc2)CC1)c1ccc(O)c(O)c1	–	20µM	?	–
CCCSc1ccc([C@H]2N[C@@](C)(C(=O)OC)[C@H]3C(=O)N(C)C(=O)[C@@H]23)cc1	–	–	–	–
O=C(c1nc(-c2ccc(Cl)cc2)n2c1CCCCC2)N1CCN(c2ccccc2F)CC1	·	–	·	·
O=C(Nc1cccc(F)c1)C1CC(=O)N(c2ccc(Br)cc2)C1 (centres undefined)	–	–	?	?
CCOC(=O)C1=C(CS(=O)(=O)c2ccccc2)NC(=O)NC1c1ccccc1OC (centres undefined)	–	–	?	–
COc1ccc(C2C=C(c3ccc(Cl)cc3)Nc3nc(-c4ccc(Cl)cc4)nn32)cc1 (centres undefined)	·	–	·	·
CC(C)(C)C(=O)Nc1cc(C(F)(F)F)ccc1N1CCOCC1	–	–	–	?
COc1ccc(CCNC(=O)C/C(C)=N/NC(=O)C2CCCCC2)cc1OC	–	–	8.3µM	–
Cc1ccc(NC2=C(C(=O)c3ccccc3)N(C)S(=O)(=O)c3ccccc32)cc1	–	–	11.7µM	9.28µM
Cc1ccc(S(=O)(=O)C(C#N)c2nc3ccccc3nc2N2CC(C)OC(C)C2)cc1C (centres undefined)	–	–	?	13µM
SMILES	SARS PLpro yeast	Sm TGR block	Pf growth 96h	Pf growth 48h
CC(NC1CCCCC1)C(O)C12CC3CC(CC(C3)C1)C2 (centres undefined)	–	–	·	7.4µM
COC(=O)C1=C(C)NC(=O)/C1=C\c1cc(C)n(-c2cc(C)cc(C)c2)c1C	–	?	–	·
Cc1nc(SCC#N)c2c(C)c(C)sc2n1	?	–	9.3µM	–
Cc1oc(-c2ccccc2)nc1CNC(=O)Nc1ccccc1	·	–	·	·
CCN1CCN(C(c2ccccc2Cl)c2c(O)cc(C)n(CCOC)c2=O)CC1 (centres undefined)	·	3.55µM	·	·
CCOC(=O)c1c(CN(CC)CC)n(-c2ccccc2)c2ccc(O)cc12	–	–	?	8.28µM
COC(c1ccccc1)c1c(-c2ccccc2)nn(C)c1Cl (centres undefined)	–	–	12µM	13µM
CN(Cc1ccc(Cl)cc1Cl)C(=O)CNC(=O)c1ccco1	–	?	–	–
Cc1cc(/C=N\NC(=O)COc2cccc3cccnc23)c(C)n1-c1ccc(Br)cc1	–	–	2.3µM	5.9µM
c1cnc(-c2noc(CN3CCN(C4CCCC4)CC3)n2)cn1	–	–	–	–
Cc1ccc(S(=O)(=O)NNC2CC(=O)N(c3ccc(Br)cc3)C2=O)cc1 (centres undefined)	–	·	–	–
O=C1C2C3C=CC(C3=C3CCCCC3)C2C(=O)N1c1ccccc1 (centres undefined)	–	16µM	–	–
CC(=O)O[C@]1(C(C)=O)CC[C@H]2[C@@H]3C=C(Cl)C4=CC(=O)[C@@H]5C[C@@H]5[C@]4(C)[C@H]3CC[C@@]21C	–	–	8.5µM	11µM
Cc1ccc2oc(C(=O)Nc3cccc(-c4nc5ccccc5s4)c3)c(C)c2c1	·	–	·	·
Cc1cc(C)c(NC(=O)CCCN2C(=O)COc3ccc(C)cc32)c(C)c1	·	–	·	·
COc1ccc(CN(Cc2cccnc2)C(=S)NCCc2ccccc2)cc1OC	–	–	14.7µM	?
CCOc1cc(S(=O)(=O)NCCc2c(C)[nH]c3ccc(C)cc23)ccc1Br	·	–	·	·
Cc1cccc(C)c1N1CCN(c2ccc3nnc(C(F)(F)F)n3n2)CC1	–	–	·	9.3µM
Cc1nnc(NC(=O)c2nc(SCc3ccccc3F)ncc2Cl)s1	·	–	·	·
Cc1cc(N2CCN(c3ccccc3)CC2)nc(-n2nc(C)cc2C)n1	–	–	–	3.7µM
Cc1[nH]c(=O)[nH]c(=O)c1C1N2CC3(C(C)C)CN1CC(C(C)C)(C2)C3=O (centres undefined)	·	–	·	·
Cc1ccccc1NC(=O)CN(C)S(=O)(=O)c1ccc2c(c1)n(C)c(=O)c(=O)n2C	–	–	10µM	?
Cc1c(Cl)cccc1NC(=O)Cn1cnc(S(=O)(=O)N2CCCC2)c1	–	–	7.4µM	–
COc1cccc2cc(C(=O)NC(C)c3ccccc3)c(=O)oc12 (centres undefined)	–	–	–	–
Cc1ccc(NCc2ccccc2O)cc1	–	–	·	–
SMILES	SARS PLpro yeast	Sm TGR block	Pf growth 96h	Pf growth 48h
Cc1ccc2oc(-c3cccc(NC(=O)c4ccc(N5CCC(C)CC5)c([N+](=O)[O-])c4)c3)nc2c1	·	–	·	·
COc1ccc(COc2cc(-c3cccc(OC)c3)nc3ccc(NC(=O)c4ccc(N(C)C)cc4)cc23)cc1	–	–	2.9µM	2.3µM
Cc1cc(NC(=O)/C=C/c2ccco2)ccc1NC(=O)c1ccccc1	–	10µM	–	–
CCCOC(=O)C1=C(C)NC2=C(C(=O)CC(C)(C)C2)C1c1ccc(N(C)C)cc1 (centres undefined)	–	–	–	?
Cc1ccc(C(C)C)cc1OCC(=O)N1CCN(C(=O)c2ccco2)CC1	–	–	?	?
S=C(NCc1ccncc1)Nc1ccc(Cl)cc1Cl	–	35µM	–	–
COc1ccc(CN2CCC(n3nccc3NC(=O)c3ccc4c(c3)OCO4)CC2)cc1C	–	–	–	12µM
